The text below walks through data of ChEMBL document CHEMBL4513216, “Probing the Open Global Health Chemical Diversity Library for Multistage-Active Starting Points for Next-Generation Antimalarials” (ACS Infect Dis, 2020).

In all, about 69,000 compounds went through this assay and about 8,600 (12%) showed an effect of 50% or more. This excerpt belongs to a sample that is enriched for strong results.

For this assay, the system named is Plasmodium berghei. Briefly: Screen against P. berghei liver stage (PbLuc), transformed with Luciferase, at 10uM. Type of assay: functional, HepG2. The note with it: tested at 10 uM.
Turning to `COC(=O)c1ccc(N2CCN(C(=O)C(C)C)C(C)C2)cc1` (stereo unspecified), the INHIBITION stood at -37.6%. The same measure for `O=c1ccc(-c2cccs2)nn1CN1CCOC(c2ccccc2)C1` (stereo unspecified): -16.5%; for `NCC1CN(c2nc(-c3cccnc3)nc3c2CCNCC3)CCO1` (stereo unspecified): 7.43%; for `CCNC(=O)C1CCN(Cn2nc(-c3ccc(F)cc3)oc2=O)CC1`: 30.6%. Turning to `CC(=O)Nc1nc(C(=O)N2CCCCC2Cn2cccn2)cs1` (stereo unspecified), the INHIBITION was -27.8%. The same measure for `Cn1ccnc1CN1CCN(Cc2noc(-c3ccccc3)n2)CC1`: 24.4%; for `CCc1noc(C(C)N(C)CC(=O)Nc2ccccc2Cl)n1` (stereo unspecified): 21.7%.

Consider `Cc1cnccc1-n1nc(C(C)C)nc1CCc1cnccn1`, for which the INHIBITION turned out to be -3.12%. Then `CC(=O)N1CCN(c2nc(C(F)(F)F)nc3sc(C)c(C)c23)CC1`, with 34.4%. The same measure for `CC(C)CCCC1CN(C(=O)c2cnc[nH]2)CCO1` (stereo unspecified): -10.5%. Then `Cc1nc(C)n(CC2CCCN2Cc2nnc(-c3ccco3)o2)n1` (stereo unspecified), with 50%; and `Oc1cc(CN2CCCCC2c2cccnc2)nc2c(F)cccc12` (stereo unspecified), with 54.4%.

As for `Cc1[nH]c2nc(CNc3cccc(Cl)c3)nn2c(=O)c1C`, the INHIBITION was -10.7%. For the compound `Cn1cc(N2C[C@@H]3CN(Cc4ccoc4)C[C@@H]3C2=O)cn1`, the INHIBITION is on record as -75%. Regarding `N#CCCSc1nnc(Cc2ccccc2F)o1`, the INHIBITION is reported as 20.5%. The same measure for `Cn1ccnc1CN1CCC2(CC1)CN(c1cncnc1)C(=O)CO2`: 57.9%. The same measure for `O=C(NCc1cccs1)[C@H]1CC[C@@H]2[C@@H](CCN2C2CCC2)O1`: -4.88%; for `O=C(O)c1nnn(-c2ccc(C(F)(F)F)cc2)c1-c1ccncc1`: 18.4%; for `CN(C)CC(C)(C)Cn1cnc(-c2ccccc2)c1-c1ncc[nH]1`: 18.8%.

As to `O=C(CCn1cc(Cl)cn1)N1CCCC(O)(CO)CC1` (stereo unspecified), the INHIBITION came out at -15.6%. The same measure for `Cn1cc(-c2cc(C(F)(F)F)n(CCCN)n2)cn1`: 21.9%. The same measure for `CC(C)CNC(=O)CN1CCCC(c2ccc(C(=O)O)cc2)C1` (stereo unspecified): 33%; for `CN(C)S(=O)(=O)N1CCCC(c2cccc(Cc3ccc(F)cc3)n2)C1` (stereo unspecified): 96%; for `CNC(=O)CC1CC2(CCNCC2)c2cc(F)ccc21` (stereo unspecified): 44.8%. With `Cc1cccc(NCC(=O)Nc2cc(F)ccc2F)c1C(N)=O`, the INHIBITION turned out to be -33.7%.

For `CCCc1nc(C)cc(N2CCNC(C(=O)NCc3cccnc3)C2)n1` (stereo unspecified), the INHIBITION is reported as 59.1%.

Take `OCC1CCCN1c1cc(NCc2cccc3cccnc23)ncn1` (stereo unspecified): the INHIBITION came out at -21.8%. The same measure for `CCN1CCC2(CCN(c3ncccn3)CC2)C1=O`: -12.2%; for `CC(Cn1ccnc1)NC(=O)C1(c2ccccc2)CC1` (stereo unspecified): 46.2%; for `Cc1occc1C(=O)N1CCC2(CCN(Cc3ccccn3)C2=O)C1` (stereo unspecified): 65.7%. Then `CCn1ncc2c1CN(C(=O)c1cscn1)CC2COC` (stereo unspecified), with 45.1%; and `CN(Cc1nnc(-c2ccco2)o1)C(C(N)=O)c1cccc(F)c1` (stereo unspecified), with 61.5%; and `CO[C@@H]1CCN(c2ncc(F)cn2)[C@@H]2CN(CC3CC3)C[C@@H]21`, with 60.3%. Then `Cc1cccc(CN2CCc3ncnc(NC4CCC4)c3CC2)n1`, with -24.8%; and `Cc1c2nnn(CC(=O)N(C)C)c(=O)c2nn1C`, with 69.4%; and `CCc1ccc(NC(=O)C2CCN(C(=O)COC)CC2)cc1`, with 39.3%.
